The structures appear in SMILES notation. Several values for one entry are separate records, joined by “and”; a condition that tells them apart may be missing. Equal entries are not always repeated. Records with an inconclusive call do not appear. Values without a mark were called inactive. Activity calls are given as the source filed them. The call rests on the fitted dose curve; in most records, active means well fitted curve in the direction sought with a large enough effect; inconclusive means small, poorly fitted or top-dose-only effect, or another doubt; inactive means no such curve, though single readings can be large; an effect the other way counts as inactive or inconclusive.

Test [1] is described as follows: Quantitative highthroughput screen to assess conditional lethalithy of NOMO1 cells grown in RPMI1640 with untreated serum (RPMI+s) (AID 1963876). Further: nearly all actives have a fitted effect of over 35% in size. Further: potency means the concentration at half of the fitted maximal effect.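 On viability: 100% = DMSO wells and 0% = empty wells without cells.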 A digest of the protocol: (§1)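 Each medium arm—HPLM with 10% dialyzed FBS, or RPMI1640 with 5 mM glucose and 10% untreated or dialyzed FBS—was screened against an 11-point, 3-fold compound titration for 48 h at 37 °C, with CellTiter-Glo luminescence as endpoint.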

A short description of test [2]: Quantitative highthroughput screen to assess conditional lethalithy of P12 Ichikawa cells grown in Human Plasma-Like Medium with dialyzed fetal bovine serum (HPLM+ds) (AID 1963879). Further: nearly all actives have a fitted effect of over 35% in size. Further: potency means the concentration at half of the fitted maximal effect. On viability: series mostly up to about 46 µM. The following applies: Potency: viability. Put shortly:
as §1

Test [3] in a line: Quantitative highthroughput screen to assess conditional lethalithy of P12 Ichikawa cells grown in RPMI1640 with dialyzed fetal bovine serum (RPMI+ds) (AID 1963880). Further: nearly all actives have a fitted effect of over 35% in size. Further: potency means the concentration at half of the fitted maximal effect.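 On viability: 100% = DMSO wells and 0% = empty wells on each plate.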 As to conditions: Potency: P12-Ichikawa viability. Put shortly:
as §1

A short description of test [4]: Quantitative highthroughput screen to assess conditional lethalithy of P12 Ichikawa cells grown in RPMI1640 with untreated serum (RPMI+s) (AID 1963881). Further: nearly all actives have a fitted effect of over 35% in size. Further: potency means the concentration at half of the fitted maximal effect.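 On viability: series mostly up to about 46 µM; 100% = DMSO wells and 0% = empty wells without cells.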 As to conditions: Potency: viability. Put shortly:
as §1

The nature of test [5]: Quantitative highthroughput screen to assess conditional lethalithy of SEM cells grown in RPMI1640 with unreated serum (RPMI+s) (AID 1963883). Further: nearly all actives have a fitted effect of over 35% in size. Further: potency means the concentration at half of the fitted maximal effect.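 On viability: 100% = DMSO wells and 0% = empty wells without cells.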 A digest of the protocol:
as §1

Test [6] can be described thus: Quantitative highthroughput screen to assess conditional lethalithy of SEM cells grown in RPMI1640 with dialyzed fetal bovine serum (RPMI+ds) (AID 1963884). Put shortly: as §1
Test [7] is described as follows: Quantitative highthroughput screen to assess conditional lethalithy of SEM cells grown in Human Plasma-Like Medium with dialyzed fetal bovine serum (HPLM+ds) (AID 1963882). Further: nearly all actives have a fitted effect of over 35% in size. Further: potency means the concentration at half of the fitted maximal effect. On viability: series mostly up to about 46 µM. A digest of the protocol:
as §1

Test [8] can be described thus: Cellular viability qHTS for adrenocortical cancer (ACC) cell line SW-13 (AID 1963989).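 Further: cells grown in serum-free medium with ITS supplement; on the % scale 0 is the no-effect control and ±100 the full control effect; nearly all actives have a fitted effect of over 65% in size.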 As to conditions: SW-13 ACC cells viability, CellTiter-Glo, 48 h; activity (max response): hits give low values. Put shortly: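 SW-13 cells in ITS-supplemented serum-free DMEM were plated overnight, then exposed for 48 h at 37C to compound titrations (up to 46 uM final). Viability was read by CellTiter-Glo luminescence; four-parameter logistic fits gave IC50 and efficacy.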

Test [9] in a line: Cellular viability qHTS for adrenocortical cancer (ACC) cell line NCI-H295R (AID 1963990).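 Further: 0% = DMSO only wells and -100% = full killing with cytotoxic reference compound; nearly all actives have a fitted effect of over 60% in size.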 Put shortly:
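Luminescent ATP read-out (CellTiter-Glo, 20 min RT) after 48 h drug exposure of NCI-H295R cells; a titration up to 46 uM final. Data normalized to doxorubicin (100% inhibition) and DMSO (0%); 4-parameter fit gives IC50, max response.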

On to `OCCN1C[C@H](O)[C@@H](O)[C@H](O)[C@@H]1CO`, for which the Potency in test [1] is 0.105 µM (active); in test [2], 2.64 µM (active); in test [3], 2.96 µM (active); in test [4], 2.64 µM (active). Besides, the Potency result in test [5] and in [6] was “inactive” in each case.

Turning to `Cc1ccccc1C(C(=O)NC1CCCC1)N(C(=O)Cn1cnc2ccccc21)c1cccc(F)c1` (configuration not stated), the Potency result in test [1], in [2], in [4], in [7] and in test [6] was “inactive” each time.

On to `CN[C@H]1[C@@H](O)[C@@H]2O[C@@H]3O[C@H](C)CC(=O)[C@]3(O)O[C@@H]2[C@@H](NC)[C@H]1O`, for which the Potency entry in [1], in test [2], in test [3], in test [4], in test [7] and in [6] was “inactive” throughout.

For `COc1ccc(-c2ccc3c(N4CCOC[C@H]4C)nc(N4CCOC[C@H]4C)nc3n2)cc1CO`, the Potency in test [1] and in test [2] was 18.7 µM (active) in each case.

As to `CCc1cc(C(C)=NOCc2ccc(C3CCCCC3)c(C(F)(F)F)c2)ccc1CN1CC(C(=O)O)C1`, the Potency was 8.33 µM (active) in test [1]; 8.33 µM (active) in [2]; 7.43 µM (active) in [3]; 9.35 µM (active) in [4]; 7.43 µM (active) in [7]; 13.2 µM (active) in test [5].

For `CN1C(C(=O)Nc2ccccn2)=C(O)c2ccccc2S1(=O)=O`, the Potency in test [1] was 11.8 µM (active); in test [2], 11.8 µM (active); in test [3] it was 16.6 µM (active); in [4], 14.8 µM (active). Also, in [8], the activity (max response) was -11.3% and -19.8%.

`CN[C@@H](C)C(=O)N[C@H]1CCCC[C@H]2CC[C@@H](C(=O)N[C@@H](c3ccccc3)c3cn(CCCCc4ccc(CCCCn5cc([C@@H](NC(=O)[C@@H]6CC[C@@H]7CCCC[C@H](NC(=O)[C@H](C)NC)C(=O)N76)c6ccccc6)nn5)cc4)nn3)N2C1=O`: the Potency entry in test [1], in test [2], in test [3], in [4], in test [7] and in [9] was “inactive” throughout. Besides, the activity (max response) in test [8] was -2.95%.

Values taken from PubChem BioAssay (NCATS).
